Results on 24 compounds are retold here after PubChem BioAssay (NCATS).

Where “and” joins values, the source holds several entries; their conditions need not be identical. Equal values may be shown once. Results filed as inconclusive are left out. A structure can be active in one record and inactive in another. Unmarked numbers belong to inactive results. Calls of active or inactive are those of the source. Calls come from the whole dose curve; as a rule, active = well fitted inhibition curve with a large enough effect; inconclusive = small, poorly fitted or top-dose-only effect; inactive = flat fitted curve, though single readings scatter.

For one assay, the system named is CRL-7250. Nature of the assay: Cytotoxic Profiling of Annotated Libraries Using Quantitative High-Throughput Screening (AID 1296008). For max response: % is set by controls: 0 for no effect and ±100 for the full control effect. The conditions noted are these: Five cell lines viability, CellTiter-Glo ATP luminescence, 48-72 h; max response: active compounds read low. In outline: (§1)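 Cells exposed to compounds for 48 or 72 hr at 37 degrees Celsius. Viability read as ATP-coupled luminescence with CellTiter-Glo after 10 min at room temperature.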
(In general: Cellular ATP, detected with luciferase, serves as a proxy for viable cell number.)

A further assay concerns HEK293. The assay is described as above. Conditions: Five cell lines viability, CellTiter-Glo ATP luminescence, 48-72 h; max response: active compounds read low. In outline:
as §1

In the next assay the test system is HaCat. The assay is described as above. Conditions: Five cell lines viability, CellTiter-Glo ATP luminescence, 48-72 h; max response: active compounds read low. In outline:
as §1

The test system of another assay is PC26. Nature of the assay: qHTS profiling for inhibitors of Plasmodium falciparum proliferation (AID 504749). The conditions noted are these: P. falciparum in erythrocytes, SYBR Green DNA, 72 h; series mostly up to 28.7 µM. In outline: (§2)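 Readout was DNA-dye fluorescence from lysed cultures, ex 485/em 535 nm. Parasitized red cells had grown 72 h with compound; data scaled between 0.29 uM artemisinin and DMSO wells and corrected using vehicle-only plates.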
Background: In qHTS, concentration-response curves come from the screen itself.

A further assay deals with SC27B. Described as above. The conditions noted are these: P. falciparum in erythrocytes, SYBR Green DNA, 72 h; series mostly up to 28.7 µM. In outline: as §2
The next assay deals with TAB109. Described as above. Conditions: P. falciparum in erythrocytes, SYBR Green DNA, 72 h; series mostly up to 28.7 µM. In outline: as §2
The test system of a further assay is TAB113. The assay is described as above. Conditions: P. falciparum in erythrocytes, SYBR Green DNA, 72 h; series mostly up to 28.7 µM. In outline: as §2
A further assay relates to TAB165. The assay is described as above. Conditions: P. falciparum in erythrocytes, SYBR Green DNA, 72 h; series mostly up to 28.7 µM. In outline:
as §2

The test system of the next assay is W2. The description is as above. Conditions: P. falciparum in erythrocytes, SYBR Green DNA, 72 h; series mostly up to 28.7 µM. In outline:
as §2

The subject of the next assay is PC49. Described as above. The conditions noted are these: P. falciparum in erythrocytes, SYBR Green DNA, 72 h; series mostly up to 28.7 µM. In outline:
as §2
Note: nearly all actives have a fitted effect of over 60% in size.
Potency is the fitted concentration of half-maximal effect.

In the case of `CC(C)[N+]1(C)[C@@H]2CC[C@H]1CC(OC(=O)C(CO)c1ccccc1)C2` (stereo partly specified), the values for the max response in the assay on CRL-7250 and with HEK293 were 2.83% and -4.08%, respectively. In the assay with HaCat, the outcome was inactive.

`O=c1c(O)c(-c2cc(O)c(O)c(O)c2)oc2cc(O)cc(O)c12`: the max response is 3.08% in the assay on CRL-7250 and -2.69% with HEK293. Also, the outcome with HaCat was inactive.

Regarding `O=C1NC(=O)C(c2ccccc2[N+](=O)[O-])=C1Nc1ccc(O)c(Cl)c1`, the max response in the assay on CRL-7250 was -2.05%; in the assay with HaCat, -25.3%. In addition, in the assay on HEK293, the compound was called inactive.

`Cc1ccc(S(=O)(=O)NC(=O)NN2CC3CCCC3C2)cc1` (stereo unspecified): the compound was called inactive in the assay on CRL-7250 and with HaCat. The max response in the assay on HEK293 was 2.56%.

Turning to `COC(=O)C1=C(C)NC(C)=C(C(=O)OCCCN2CCC(c3ccccc3)(c3ccccc3)CC2)C1c1cccc([N+](=O)[O-])c1` (stereo unspecified), the Potency is 6.01 µM (active) with PC26; 3.55 µM (active) in the assay on SC27B; 5.01 µM (active) in the assay with TAB109; 2.51 µM (active) in the assay on TAB113; 2.82 µM (active) with TAB165; 3.38 µM (active) in the assay on W2. Besides, in the assay with HEK293, the Potency was 8.41 µM (active). Also, the figures for the max response in the assay on CRL-7250 and with HEK293 were -3.52% and -0.0015%, respectively. For the same compound, in the assay on HaCat, the compound was called inactive.

As to `CC(C)c1ccc2c(c1)c(SC(C)(C)C)c(CC(C)(C)C(=O)O)n2Cc1ccc(Cl)cc1`, the max response was -29.4% in the assay on CRL-7250, -2.03% in the assay on HEK293 and -20.8% in the assay with HaCat.

Regarding `C[C@@H](c1ncncc1F)[C@](O)(Cn1cncn1)c1ccc(F)cc1F`, the max response in the assay on CRL-7250 is -18.6%; with HEK293, -20.1%. Further, the compound was classed as inactive in the assay on HaCat.

As to `O=c1c(O)c(-c2ccc(O)cc2O)oc2cc(O)cc(O)c12`, the values for the max response in the assay with CRL-7250 and in the assay on HEK293 were -3.27% and 4.53%, respectively. Further, in the assay with HaCat, the outcome was inactive.

In the case of `CC1(C)C(=O)N(CCN2CCC(C(=O)c3ccc(F)cc3)CC2)c2ccccc21`, the max response with CRL-7250 was 0.499%; in the assay on HaCat, -16.9%. Further, in the assay with HEK293, the result was inactive.

With `Nc1ncn([C@H]2C[C@H](O)[C@@H](CO)O2)c(=O)n1`, the max response with CRL-7250 was -5.93% and -8.36%. For the same compound, the Potency in the assay with HEK293 is 18.7 µM (active). Also, in the assay on HaCat, the compound was classed as inactive.

Regarding `O=C(CCc1ccc(O)cc1)c1c(O)cc(O)cc1O`, the call in the assay on CRL-7250 and in the assay with HaCat was inactive. Besides, in the assay on HEK293, the max response is 0.264%.

`COc1c(O)cc2c(c1O)[C@@H]1O[C@H](CO)[C@@H](O)[C@H](O)[C@H]1OC2=O`: the outcome with CRL-7250 and with HEK293 was inactive. Further, the max response in the assay with HaCat was -11.1% and -23.6%.

Take `Oc1ccc2ccccc2c1SSc1c(O)ccc2ccccc12`: the results for the max response in the assay on CRL-7250 and in the assay with HEK293 were -5.27% and -1.68%, respectively. Also, the outcome in the assay with HaCat is “inactive; activator”.

For `CCOC(=O)C(C)Oc1cccc2c(=O)n(CC(=O)Nc3ccc4c(c3)OCCO4)ccc12` (stereo unspecified), the max response was 3.46% in the assay on CRL-7250 and -23.2% with HEK293. Besides, the result in the assay with HaCat was inactive.

For `Nc1nc(OCc2ccccc2)c2[nH]cnc2n1`, the max response in the assay with CRL-7250 was 0.448%. The result with HEK293 and in the assay with HaCat was inactive.

As for `CCOC(=O)C1=C[C@@H](OC(CC)CC)[C@H](NC(C)=O)[C@@H](N)C1`, the max response with CRL-7250 was 0.667%; with HEK293 it was -4.58%; in the assay on HaCat, 1.74%.

On to `CCOC(=O)c1c(C)n(C)c2ccc(O)cc12`, for which the Potency result with PC26, with PC49, in the assay with SC27B, in the assay with TAB109, with TAB113 and in the assay on TAB165 was “inactive” each time. For the same compound, the Potency entry with W2 was “inactive”. For the same compound, the max response was 3.97% and 0.808% with CRL-7250; 0.41% and 2.4% in the assay with HEK293; 4.97% in the assay on HaCat. Besides, the compound was called inactive in the assay with HaCat.

Turning to `CCCOc1ccc2nc(NC(=O)OC)[nH]c2c1`, the Potency entry with PC26, with PC49, with SC27B, in the assay with TAB109, in the assay on TAB113 and with TAB165 was “inactive” each time. Also, the Potency entry in the assay with W2 was “inactive”. Also, the Potency is 668 nM (active) and 132 nM (active) in the assay with CRL-7250; 0.15 µM (active) in the assay with HEK293. Further, the outcome in the assay with HaCat was inactive.

`COc1cc(OC)c(C(=O)CCCN2CCCC2)c(OC)c1`: the Potency entry in the assay with PC26, in the assay on PC49, in the assay on SC27B, in the assay on TAB109, with TAB113 and with TAB165 was “inactive” throughout. The Potency entry in the assay on W2 was “inactive”. Further, the outcome with CRL-7250 was inactive. Further, the max response with HEK293 is -1.67% and -16.3%; in the assay with HaCat, 4.83% and -3.89%.

For `NC(=O)Cc1cccc(C(=O)c2ccccc2)c1N`, the max response is -2.24% and -8.84% in the assay with CRL-7250; -0.043% and -1.4% with HEK293; -6.4% with HaCat. The result in the assay with HaCat was inactive.

As for `CCN(CC)CCOc1ccc(Cc2ccccc2)cc1`, the Potency entry in the assay on PC26, in the assay on PC49, with SC27B, in the assay with TAB109, in the assay on TAB113 and in the assay with TAB165 was “inactive” in each case. Moreover, the values for the max response in the assay on CRL-7250 and in the assay on HaCat were -29.7% and -17.2%, respectively. In the assay with HEK293, the Potency is 8.33 µM (active). Also, the compound was called inactive in the assay with HaCat.

In the case of `CCCCCCCCCCCCCCCCCCCCCCO`, the Potency entry in the assay with PC26, with PC49, in the assay on SC27B, in the assay with TAB109, in the assay with TAB113 and in the assay on TAB165 was “inactive” throughout. The Potency entry in the assay with W2 was “inactive”. Moreover, the call with CRL-7250 was inactive. Also, the max response is 1.6% in the assay with HEK293 and 4.38% with HaCat.

With `COCCCOc1ccnc(CS(=O)c2nc3ccccc3[nH]2)c1C` (stereo unspecified), the Potency was 19 µM (active) in the assay with PC26 and 1.07 µM (active) in the assay with W2. In addition, the Potency entry with PC49, with SC27B, in the assay on TAB109 and in the assay with TAB113 was “inactive” throughout. Moreover, the result in the assay with CRL-7250 was inactive. Also, the max response with HEK293 is 1.81%; with HaCat, -2%. Also, the outcome in the assay with HaCat is “inactive; activator”.

Regarding `O=C(NCCO[N+](=O)[O-])c1cccnc1`, the Potency entry in the assay with PC26, in the assay on PC49, with SC27B, with TAB109, in the assay with TAB113 and in the assay with TAB165 was “inactive” in each case. In addition, the Potency entry in the assay with W2 was “inactive”. In addition, the max response with CRL-7250 was -0.661% and -5.95%; with HaCat, 4.19%. For the same compound, the outcome in the assay on HEK293 and in the assay with HaCat was inactive.
